TDP1 block: blocks human tyrosyl-DNA phosphodiesterase 1. AID 485290. Q9NUW8. recombinant TDP1, AlphaScreen DNA substrate cleavage. Potency, µM (titrated, usually from 130 µM), hits mostly inhibitors. 0.28% of 350,000 active; note: nearly all actives have a fitted effect of over 40% in size
Target sequence (Q9NUW8 whole entry, looked up): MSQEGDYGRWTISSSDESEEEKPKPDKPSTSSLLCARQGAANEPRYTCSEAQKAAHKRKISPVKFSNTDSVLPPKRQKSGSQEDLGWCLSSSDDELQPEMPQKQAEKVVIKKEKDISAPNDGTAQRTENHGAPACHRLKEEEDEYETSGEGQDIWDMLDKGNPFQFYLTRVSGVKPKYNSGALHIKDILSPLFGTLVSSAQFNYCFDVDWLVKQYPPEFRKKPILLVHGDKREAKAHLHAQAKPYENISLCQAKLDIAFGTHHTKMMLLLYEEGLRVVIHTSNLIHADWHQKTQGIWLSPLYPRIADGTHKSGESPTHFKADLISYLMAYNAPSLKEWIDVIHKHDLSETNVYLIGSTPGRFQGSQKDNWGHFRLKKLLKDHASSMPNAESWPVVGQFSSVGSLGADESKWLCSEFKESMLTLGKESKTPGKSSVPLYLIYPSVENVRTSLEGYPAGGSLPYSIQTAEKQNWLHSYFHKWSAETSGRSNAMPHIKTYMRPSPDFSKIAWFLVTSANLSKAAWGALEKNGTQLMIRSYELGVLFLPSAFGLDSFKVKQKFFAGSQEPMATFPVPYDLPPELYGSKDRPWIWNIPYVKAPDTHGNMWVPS
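Recombinant human Tdp1 (E. coli-expressed, 1 nM final) preincubated with compounds 15 min at room temperature, then 5'-biotin/3'-phosphotyrosine-FITC DNA substrate (15 nM final) added for 5 min. AlphaScreen beads (10 ug/ml final) added 10 min; cleavage lowers signal.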
TDP1 cell noCPT: qHTS for Inhibitors of human tyrosyl-DNA phosphodiesterase 1 (TDP1): qHTS in cells in absence of CPT; AID 686978, 2013; Potency, µM (top dose mostly 46.2 µM), actives largely listed as inhibitors; DT40 Tdp1-/- hTDP1 cells, no CPT, ATP luminescence, 48 h; 15% of 420,000 active; note: nearly all actives have a fitted effect of over 55% in size
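Stably hTDP1-transfected Tdp1-null chicken DT40 cells were treated with library compounds minus camptothecin and grown for at least 48 hr at 37 °C, after which cellular ATP was quantified by luminescence.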
CtBP-E1A inh: blocks the CtBP interaction with E1A; AlphaScreen GST-E1A/His-CtBP binding, 1536-well; hits give low values; activity change, % (no concentration beside the values); 0.49% of 340,000 active; AID 651724; in the data active = activity change below about -65%; inconclusive = mostly about -30% to -63%
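Homogeneous bead-based format: GST-tagged E1A captured on glutathione donor beads, His-tagged CtBP on nickel acceptor beads; compounds precede bead addition by 2 h at 37 °C.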
IL1B secr inh: inhibitors of inflammasome signaling (IL-1 beta secretion). activity change, % at 57.5 µM. AID 743279. THP-1 LPS/ATP IL-1B secretion, AlphaLISA, 16 h; hits give low values. 4.7% of 360,000 active; in the data active = activity change below about -50%; inconclusive = mostly about -30% to -49%
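THP-1 cells pretreated 1 hr with compounds (up to 57.5 uM final), then stimulated with LPS (250 ng/mL final) plus ATP (1.25 mM final); secreted IL-1B measured by AlphaLISA after 16 hr, decreased signal indicating inhibition.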
TDP1 cell CPT: growth inhibition of DT40 Tdp1-/-;hTDP1 cells with camptothecin (screen for TDP1 inhibitors) | 12% of 420,000 active | AID 686979 | Potency, µM (top dose mostly 46.2 µM), usual class: inhibitors | chicken DT40 Tdp1-/-;hTDP1 cells + 20 nM CPT, ATP luminescence, 48 h; note: nearly all actives have a fitted effect of over 55% in size
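Chicken DT40 Tdp1-/- cells complemented with human TDP1, 400 cells/well, exposed to compounds plus 20 nM camptothecin for at least 48 h at 37 C; viability read as ATP content by CellTiter-Glo luminescence.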
Six1-Eya2 blk: Six1/Eya2 interaction inhibition; activity change, % (test concentration not listed); 0.56% of 360,000 active; AlphaScreen GST-Six1/His-Eya2 binding, biochemical; hits give low values; Q15475+O00167; in the data active = activity change below about -65%; inconclusive = mostly about -30% to -63%
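AlphaScreen luminescence read after one hour at 37 °C in darkness. Pin-transferred compounds met GST-Six1 and His-Eya2 protein (5X stock 250 nM/500 nM) plus glutathione donor and Ni-chelate acceptor beads (5X, 50 ug/mL).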
Each line names hits and unclear results; the compound was inactive in the other large screens; ! = a repeat was not active. This is a sample that favours compounds with a hit; in the whole collection about 18% have one here. Unless noted, calls come from the whole dose curve; as a rule, active = well fitted curve in the direction sought with a large enough effect; inconclusive = small, poorly fitted or top-dose-only effect, or another doubt; inactive = no such curve, though single readings can be large; an effect the other way counts as inactive or inconclusive.

Cc1ccc(-c2nc(S(=O)(=O)c3ccc(C)cc3)c(SCC(=O)Nc3ccc(F)cc3)o2)cc1	TDP1 cell noCPT 23µM, TDP1 cell CPT 16µM (no result: CtBP-E1A inh, IL1B secr inh, Six1-Eya2 blk)
COc1ccc(NC(=O)CCn2cc(C)c3ccccc32)cc1	TDP1 cell noCPT inconclusive (no result: TDP1 block)
CCCCn1c(O)c(C(CC)=Nc2ccc(OCC)cc2)c(=O)[nH]c1=O	TDP1 cell noCPT 21µM, TDP1 cell CPT 18µM
CCN(CCCNS(=O)(=O)c1ccc2c(c1)oc(=O)n2C)c1cccc(C)c1	TDP1 cell noCPT inconclusive, TDP1 cell CPT inconclusive
COc1ccc(NC(=O)Nc2ccc3c(c2)C(=O)N([C@H](C)CO)C[C@H](C)[C@@H](CN(C)S(=O)(=O)c2ccc(OC)cc2)O3)cc1	TDP1 cell noCPT inconclusive, TDP1 cell CPT inconclusive
CCCCn1c(O)c(C(CC)=Nc2ccc(OC)cc2OC)c(=O)[nH]c1=O	TDP1 cell noCPT inconclusive, TDP1 cell CPT inconclusive
CCOc1ccc(N(C(C)C(=O)Nc2cc(Cl)ccc2OC)S(C)(=O)=O)cc1 (centres undefined)	TDP1 cell noCPT 0.52µM, TDP1 cell CPT 0.58µM (no result: TDP1 block, CtBP-E1A inh, IL1B secr inh, Six1-Eya2 blk)
CC(C)[N+](C)(CCC(C(N)=O)(c1ccccc1)c1ccccc1)C(C)C	TDP1 cell noCPT 9.2µM!, TDP1 cell CPT 7.3µM!
Oc1ccccc1O	TDP1 block inconclusive, TDP1 cell noCPT inconclusive
Cc1nn(Cc2ccc(Cl)cc2Cl)c(Cl)c1C(=O)NC1CCCc2ccccc21 (centres undefined)	TDP1 cell noCPT 12µM, TDP1 cell CPT 16µM
O=C1NCN(c2ccccc2)C12CCN(C(c1ccccc1OC(F)(F)F)c1nnnn1-c1ccc3c(c1)OCCO3)CC2 (centres undefined)	TDP1 cell noCPT inconclusive, IL1B secr inh inconclusive, TDP1 cell CPT inconclusive (no result: TDP1 block)
CC(C)[C@H](N)C(=O)OCC(CO)OCn1cnc2c(=O)[nH]c(N)nc21 (some centres undefined)	TDP1 cell noCPT 11µM, TDP1 cell CPT 13µM (no result: TDP1 block, CtBP-E1A inh, IL1B secr inh, Six1-Eya2 blk)
CC/C(=N\NC(=O)c1ccccc1)c1c(O)n(C2CCCCC2)c(=O)[nH]c1=O	none (no result: CtBP-E1A inh)
CCCCn1c(N)c(N(CC(C)C)C(=O)c2cc(Br)c(Br)s2)c(=O)[nH]c1=O	TDP1 cell noCPT 23µM, TDP1 cell CPT inconclusive (no result: TDP1 block)
N/C(=N\N=C\c1ccc(O)cc1O)N[N+](=O)[O-]	CtBP-E1A inh -83, Six1-Eya2 blk -74
COC(=O)C1=C(c2c(C)noc2C)C[C@@H]2CC[C@H]1N2C(=O)NCCOc1ccccc1Cl	none
O=C(Cc1cccc(C(F)(F)F)c1)N1CCN(CC(=O)N2CCCC2)CC1	none (no result: CtBP-E1A inh)
COc1ccc(NC(=O)CSc2oc(-c3cccs3)nc2S(=O)(=O)c2ccccc2)c(OC)c1	TDP1 cell noCPT 23µM, TDP1 cell CPT 21µM (no result: CtBP-E1A inh, IL1B secr inh, Six1-Eya2 blk)
Cn1cccc1/C=C1\C(=O)NC(=O)N(Cc2ccccc2Cl)C1=O	TDP1 cell noCPT 4.6µM, TDP1 cell CPT 5.8µM
CN(c1ccccc1N(C)S(=O)(=O)c1ccccc1)S(=O)(=O)c1ccccc1	TDP1 cell noCPT inconclusive (no result: TDP1 block)
COC(=O)[C@@]1(OC)C[C@@H]2O[C@@]1(C)n1c3ccccc3c3c4c(c5c6ccccc6n2c5c31)C(=O)N(C)C4	none (no result: TDP1 cell noCPT, CtBP-E1A inh, IL1B secr inh, TDP1 cell CPT, Six1-Eya2 blk)
O=c1c2ccccc2nc2n1CCS2(=O)=O	IL1B secr inh -88.5, TDP1 cell CPT 2.91µM
CCCCC[C@@H]1CCCCC[C@@H](O)C[C@@H](O)[C@H](O)/C=C/C(=O)O1	TDP1 cell noCPT inconclusive, IL1B secr inh -66 (no result: TDP1 block)
CC(=O)OC1CC[C@@]2(C)C3CC[C@]4(C)C(=O)CCC4C3CC[C@H]2C1 (some centres undefined)	TDP1 cell CPT inconclusive (no result: CtBP-E1A inh, IL1B secr inh, Six1-Eya2 blk)
COC(=O)c1cccc(NC(=O)c2ccc(S(=O)(=O)N(C)c3ccccc3OC)cc2)c1	TDP1 cell noCPT 12µM, TDP1 cell CPT 16µM (no result: TDP1 block)

Assay outcomes from PubChem.
